# Screening results (PubChem)
# Most compounds without a hit are left out; they make up all but 1.7% or so of the library.
# RXFP1 antag – qHTS Assay for Antagonists of the Relaxin Receptor RXFP1. Relaxin receptor 1 (Homo sapiens), Q9HBX9. HEK293-RXFP1, relaxin-stimulated cAMP HTRF, 30 min; active compounds read low. activity change, negative = inhibition, % at 57.5 µM. hit rate 0.59% among 350,000;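 active = activity change of -60% or lower, but not beyond a set lower limit; inconclusive = change between -60% and -40%, or beyond the set limit; inactive = change above -40%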
# Akt phos inh – HTS Assay for Inhibitors of Akt Phophorylation: Primary Screen; Neuro2A IGF-stimulated pAkt S473 HTRF, 20 min; active compounds read low; activity change, % for hits at 50 µM; hit rate 0.32% among 360,000; AID 651550, 2012; in the data active = activity change below about -80%; inconclusive = mostly about -51% to -80%
#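 Neuro2A cells in DMEM with 0.5% FBS, overnight at 37 deg C, given compound at single 50 µM final, then IGF (6 nM final) for 20 min at 37 deg C. Lysed; phospho-Akt Ser473 by HTRF after 24 h, 665/615 ratio.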
# RXFP1 agonist – qHTS Assay for Agonists of the Relaxin Receptor RXFP1; HEK293T-RXFP1 cAMP TR-FRET, 30 min; response scale: percent of porcine relaxin response, buffer zero; Potency, µM (titrated, usually from 57.5 µM), usual class: activators; AID 2676, 2010; hit rate 0.3% among 370,000; active = well fitted activation curve with a large enough effect; inconclusive = small, poorly fitted or top-dose-only effect; note: nearly all actives have a fitted effect of over 60% in size
#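 cAMP rise read by TR-FRET after 30 min, 37C compound exposure (up to 58 uM) in RXFP1-transfected HEK293 cells with Ro 20174 present. EC50 from Hill-equation fits, with 29 nM porcine relaxin as 100% and buffer as basal.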
# KCNH2 3.1 inh – qHTS for Inhibitors of KCHN2 3.1: Mutant qHTS. AID 720553, 2013. activity change, % (tested at about 1.8 µM). Potassium voltage-gated channel subfamily H member 2, brain isoform KCNH2 3.1 (human). U2OS KCNH2 3.1, thallium flux FluxOr; active compounds read low. hit rate 0.95% among 340,000;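 active = maximum activity change below -70%; inconclusive = maximum activity change from -70% to -50%; inactive = maximum activity change above -50%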;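 note: thallium influx rate constant from kinetic fluorescence after stimulation buffer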
#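 U2OS cells transduced with KCNH2 3.1 mutant virus (1.77 x 10^8 /mL, 4 h), plated overnight at 37 C, loaded 45 min with FluxOr dye plus Red40 quencher. Thallium flux rate constant from kinetic reads after stimulation buffer, normalised to controls.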
# hERG WT inh – qHTS for Inhibitors of KCHN2 3.1: Wildtype qHTS. Voltage-gated inwardly rectifying potassium channel KCNH2 (Homo sapiens), Q12809. U2OS, BacMam KCNH2, thallium flux FluxOr; active compounds read low. activity change, % at 1.84 µM. hit rate 0.37% among 340,000;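 active = maximum activity change below -70%; inconclusive = maximum activity change between -70% and -50%; inactive = maximum activity change above -50%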
# Target sequence (Q12809 whole entry, looked up): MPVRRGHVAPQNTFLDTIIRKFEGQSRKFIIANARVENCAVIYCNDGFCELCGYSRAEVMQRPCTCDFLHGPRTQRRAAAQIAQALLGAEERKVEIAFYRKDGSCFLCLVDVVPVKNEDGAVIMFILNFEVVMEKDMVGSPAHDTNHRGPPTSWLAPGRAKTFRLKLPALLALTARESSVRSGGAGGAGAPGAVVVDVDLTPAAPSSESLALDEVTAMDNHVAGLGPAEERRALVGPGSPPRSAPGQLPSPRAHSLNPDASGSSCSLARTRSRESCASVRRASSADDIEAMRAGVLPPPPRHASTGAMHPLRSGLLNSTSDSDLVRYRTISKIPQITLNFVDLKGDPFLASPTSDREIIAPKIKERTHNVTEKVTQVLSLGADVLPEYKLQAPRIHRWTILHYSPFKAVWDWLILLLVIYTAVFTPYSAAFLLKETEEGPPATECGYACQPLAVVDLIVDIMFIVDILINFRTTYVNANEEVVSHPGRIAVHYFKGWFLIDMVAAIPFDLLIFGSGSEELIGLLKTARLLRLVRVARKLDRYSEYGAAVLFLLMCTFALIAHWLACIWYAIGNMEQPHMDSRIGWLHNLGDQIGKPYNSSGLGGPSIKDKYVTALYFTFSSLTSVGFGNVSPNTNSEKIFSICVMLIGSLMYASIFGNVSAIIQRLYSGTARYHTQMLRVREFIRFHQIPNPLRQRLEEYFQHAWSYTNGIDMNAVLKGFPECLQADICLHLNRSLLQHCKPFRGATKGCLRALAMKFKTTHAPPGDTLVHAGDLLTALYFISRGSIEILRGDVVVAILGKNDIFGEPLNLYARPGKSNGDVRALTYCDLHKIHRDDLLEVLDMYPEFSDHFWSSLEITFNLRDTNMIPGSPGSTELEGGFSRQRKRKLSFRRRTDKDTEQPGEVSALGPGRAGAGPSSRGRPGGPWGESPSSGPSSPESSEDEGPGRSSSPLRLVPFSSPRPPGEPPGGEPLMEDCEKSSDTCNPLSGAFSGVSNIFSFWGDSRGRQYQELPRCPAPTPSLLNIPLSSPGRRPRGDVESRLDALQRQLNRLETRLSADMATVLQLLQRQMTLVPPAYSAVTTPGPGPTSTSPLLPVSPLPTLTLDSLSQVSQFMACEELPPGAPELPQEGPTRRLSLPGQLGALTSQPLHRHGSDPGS
#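 U2OS cells were transduced with wild-type KCNH2 virus (2.03 x 10^8 / mL) for 4 h at room temperature, then cultured overnight at 37 C. Thallium flux was read with FluxOr dye. Rate constants were normalized to DMSO controls.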
# Numbers stand for hits; . = inactive; ? = inconclusive; / = no result shown; ! = not confirmed by another sample.
SMILES,RXFP1 antag,Akt phos inh,RXFP1 agonist,KCNH2 3.1 inh,hERG WT inh
O=C(Nc1cccc(-c2cn3c(n2)SCC3)c1)c1ccc2c(c1)OCO2,.,.,.,.,.
CSc1ccc(NC(=O)NCCCN2CCC(Cc3ccccc3)CC2)cc1,.,.,.,-106,.
COc1ccccc1C(=O)Nc1ccnn1C1CCN(Cc2ccccc2OCCO)CC1,.,.,.,-81.6,.
Cn1nnnc1SCCNCc1ccc(Cl)cc1,.,.,.,-95,.
Cc1cccc(N2CCN(C(=O)C3CCN(c4nnc(-n5cccc5)s4)CC3)CC2C)c1 (stereo not drawn),-68,.,.,.,.
CCCCOc1ccccc1Cn1c(=O)oc2ccccc21,.,-112%,.,.,.
COc1ccc(NC(=O)c2c([N+](=O)[O-])c(C(C)(C)C)nn2C)cc1,.,.,.,-81,.
COc1ccc(CNCC(O)(c2ccccc2)c2ccc(F)cc2)cc1OC (stereo not drawn),.,.,.,.,.
O=C(NCCCN1CCCC1)[C@H](CSCc1ccccc1)N1Cc2ccccc2C1=O,-60.1,.,.,.,.
Cc1cccc([C@@H]2[C@@H]3C(=O)N(Cc4ccccc4)C(=O)[C@@H]3[C@]3(Cc4ccccc4)C(=O)N(c4cccc(Cl)c4)C(=O)N23)c1,/,.,.,.,.
COc1cc(C(=O)NNC(=O)c2ccccc2OCc2c(C)noc2C)cc(OC)c1OC,.,.,.,-86.9,.
S=c1[nH]cc(-c2ccccc2)n1-c1cccc(Cl)c1,.,.,.,.,.
Oc1ccccc1-c1nc(N2CCCC2)c2ccccc2n1,.,-145%,.,.,.
COc1ccc(C)cc1NC(=O)c1cc2ccccn2n1,.,/,.,/,/
OCC[C@H]1C[C@H](O)[C@@H](O)[C@]2(CCCO2)O1,/,.,/,.,.
O=C(Nc1ccc2c(c1)OCO2)C1CCCN(c2nc3ccccc3s2)C1 (stereo not drawn),.,.,.,.,.
CCN(CC)CCOC(=O)CCc1cccc2ccccc12,.,.,.,.,.
CC(C)(C)NC(=O)CSc1nncn1NCc1cccc2ccccc12,.,-113%,.,.,.
CCOc1ccccc1-c1nc(C(N)=O)c2[nH]c(=O)n(-c3ccc(F)cc3)c2n1,/,.,?,-84,.
COC(=O)Nc1ccc(OCc2ccccc2)cc1,.,/,.,.,.
Cc1ccc(CN2CCN(Cc3ccc(-n4cccn4)cc3C)CC2CCO)cc1 (stereo not drawn),.,.,.,-158.3,-91.1
CC(COc1ccccc1)N1CCC(CO)(Cc2ccccc2)CC1 (stereo not drawn),.,.,.,-71.5,.
Cc1ccc(-c2cc(Cc3ccccn3)c(=O)[nH]n2)cc1,.,.,.,-159,-152
OC(COc1ccccc1F)CN1CCC(Cc2ccccc2)CC1 (stereo not drawn),.,.,.,?,.
O=c1c2ccccc2nc(COc2ccccc2)n1/N=C/c1c[nH]c2ccccc12,/,.,.,.,.
SMILES,RXFP1 antag,Akt phos inh,RXFP1 agonist,KCNH2 3.1 inh,hERG WT inh
C/C=C/C=C\C(=O)Nc1cccc(C2=NOC3(C2)C[C@H](C(N)=O)N(C(=O)/C=C/C)C3)c1 (stereo partly drawn),/,.,.,-176.8,.
Cc1ccccc1C(=O)N1CCC(C(=O)N2CCN(c3ncccn3)CC2)CC1,.,.,.,.,.
CC12CCC(C(=O)N3CCCCC3)(CC1=O)C2(C)C (stereo not drawn),.,.,.,.,.
Cc1c(NS(C)(=O)=O)c(=O)n(-c2ccccc2)n1C,.,.,.,.,.
CCCCCc1ccc(C(=O)CCCC)c(=S)[nH]1,-64,.,.,.,.
Clc1ccc(NCc2nc3ccccc3n2CCOc2ccccc2)cc1,-61,/,.,/,/
N#Cc1c2n(c3c(=O)n(CC(=O)c4ccc([N+](=O)[O-])cc4)cnc13)CCCCC2,.,.,.,.,-101.1
Cc1ccc(C)c(NC(=O)CCc2nc3cccnc3n2Cc2cccs2)c1,.,/,.,/,/
CCOC(=O)c1nn(-c2ccc(Cl)cc2)c2nnc(Cc3ccc(C)cc3)c(=O)n12,/,.,.,-88,.
COc1ccc(NC(=O)CCCn2c(=O)[nH]c3ccccc3c2=O)cc1,.,-110%,.,.,.
Cc1ccc(C)c(NS(=O)(=O)c2ccc(-c3cnc(C4CC4)o3)cc2)c1,.,.,.,.,.
CN(Cc1ccccc1)C(=O)COC(=O)C1CCN(S(=O)(=O)c2ccc(Cl)c(C(F)(F)F)c2)CC1,-96,.,.,?,.
NC(=S)NN=Cc1nccc2ccccc12,-76.0,.,/,.,.
OCCC1CN(Cc2cccn2-c2nccs2)CCN1Cc1ccccc1 (stereo not drawn),.,.,.,.,.
COC(=O)[C@H](C)NC(=O)NCc1ccc(F)cc1,.,-82%,.,.,.
O=C(Nc1ccccc1N1CCCCC1)c1ccc([N+](=O)[O-])o1,.,.,.,.,.
CCOC(=O)C1=C(N)Oc2ccc3ccccc3c2C1c1ccc(O)c(OC)c1 (stereo not drawn),?,.,.,.,.
Cc1nc(C/C(=N\N)c2ccc(O)cc2O)cs1,.,.,.,.,.
COc1cc(C2C(C#N)=C(N)Oc3c2ccc2ccccc32)ccc1OCC(=O)Nc1ccccc1C (stereo not drawn),.,-104%,.,.,.
O=C(O)c1cc(-c2ccc(Br)s2)nc2ccccc12,.,.,2.8µM,.,.
O=C(Cn1nnc(-c2ccccc2F)n1)N1CCCCC1,.,.,.,-133.8,.
CC(C)(C)c1ccc(CN2C3=NCCCN3c3ccccc32)cc1,.,.,.,-79.7,.
Cc1nn(Cc2ccccc2)c(C)c1NC(=O)c1cc2nc(-c3ccco3)cc(C(F)(F)F)n2n1,.,.,.,.,.
CCN(CC)S(=O)(=O)c1ccc(N2CCCCC2)c(NC(=O)/C=C/c2cc(OC)c(OC)c(OC)c2)c1,.,.,.,.,.
O=C(CSc1oc(-c2ccco2)nc1S(=O)(=O)c1ccc(F)cc1)NCC1CCCO1 (stereo not drawn),.,.,.,.,.
O=C(CSc1nnc(-c2cccs2)n1-c1ccccc1)Nc1ccccc1,.,-92%,?,-89,-115
CCCOC(=O)c1sc2nc3c(cc2c1N)C(=O)CCC3,.,?,.,.,.
CCOC(=O)C1(C)CCCN(C(=O)c2snnc2C)C1 (stereo not drawn),/,.,/,/,/
